Results from PubChem BioAssay AID1851 (National Center for Advancing Translational Sciences (NCATS), 2009).
Out of some 16,000 compounds screened, about 5,800 (36%) were called active. Another 23% or so got no clear call; they are omitted. This is one part of the list. A number with no mark means an inactive call. The call rests on the fitted dose curve; in most records, active means well fitted curve in the direction sought with a large enough effect; inconclusive means small, poorly fitted or top-dose-only effect, or effect the other way; inactive means no such curve, though single readings can be large or run the other way.

Target: Cytochrome P450 2C19 (Homo sapiens) (UniProt P33261)
Sequence (P33261 whole entry, looked up): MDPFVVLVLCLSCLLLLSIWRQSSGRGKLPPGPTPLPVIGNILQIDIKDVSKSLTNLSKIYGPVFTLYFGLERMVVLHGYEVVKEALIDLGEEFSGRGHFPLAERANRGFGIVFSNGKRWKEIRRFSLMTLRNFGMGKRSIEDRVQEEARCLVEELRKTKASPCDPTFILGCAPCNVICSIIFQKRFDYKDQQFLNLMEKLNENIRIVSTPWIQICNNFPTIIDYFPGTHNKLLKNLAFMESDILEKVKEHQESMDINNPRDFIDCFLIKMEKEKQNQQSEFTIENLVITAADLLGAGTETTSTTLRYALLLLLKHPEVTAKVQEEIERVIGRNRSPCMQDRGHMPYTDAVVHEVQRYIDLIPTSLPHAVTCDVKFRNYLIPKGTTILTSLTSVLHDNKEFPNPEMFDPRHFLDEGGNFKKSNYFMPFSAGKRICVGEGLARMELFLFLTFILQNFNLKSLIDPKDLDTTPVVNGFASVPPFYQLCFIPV
Assay: Cytochrome panel assay with activity outcomes
Conditions: recombinant CYP, pro-luciferin dealkylation, luminescence, p450-cyp2c19; series mostly up to 57.1 µM; activity, negative = inhibition: at the top concentration
On the % scale 0 is the no-effect control and ±100 the full control effect.

Row | SMILES | AC50 | activity, negative = inhibition
1 | CN(C)c1oc(-c2ccccc2)nc1C#N | 15.8 µM (active) | 
2 | COc1cccc(OC)c1OCCCN1CCOCC1 |  | -65%
3 | CCn1c(SCC(=O)OC)nc2sc3c(c2c1=O)CCC3 | 8.91 µM (active) | 
4 | NCCSS(=O)(=O)CCN |  | 4.15% [at 11.4 µM]
5 | O=C(c1cnc(N2CCN(c3ncccn3)CC2)c2ccccc12)N1CCN(c2ccccn2)CC1 | 5.01 µM (active) | 
6 | CN=C1N[C@H](c2ccccc2)N(c2ccccc2)S1 |  | 8.52%
7 | O=C(COc1ccc(Cl)cc1)Nc1ccc(N2CCN(C(=O)c3ccco3)CC2)cc1 |  | -27.1%
8 | COc1cccc(CNC(=O)C2CCN(S(=O)(=O)N3CCCCC3)CC2)c1 |  | -23.7%
9 | CC(/C=C/c1ccccc1)=N/NC(=O)CNC(=O)c1ccc2c(c1)OCO2 |  | -24.7%
10 | CC(=O)NS(=O)(=O)c1ccc(NC(=S)NC(=O)c2ccco2)cc1 |  | 7.63%
11 | O=C(CN(Cc1ccco1)C(=O)c1ccccc1)Nc1ccc(Cl)c(Cl)c1 | 3.16 µM (active) | 
12 | OCCNCCCOc1cccc(Cl)c1Cl | 3.98 µM (active) | 
13 | O=C(N/N=C/c1ccco1)c1ccc(Br)o1 |  | -25.5%
14 | CC(=O)Nc1nc(NC(C)=O)c2[nH]c(CO)nc2n1 |  | 4.22% [at 11.4 µM]
15 | O=C(c1csnn1)N1CCC2(CC1)CCN(c1ccccn1)CC2 |  | -38.4%
16 | Cc1cc(C)nc(SCCc2cccc[n+]2C)n1 |  | 66.4% [at 11.4 µM]
17 | O=C(NCc1ccccc1)c1cccc(COc2cccc(Cl)c2)c1 | 7.08 µM (active) | 
18 | CC(=O)Nc1cccc(NC(=O)C2CCCN2C(=O)Nc2ccccc2C)c1 (stereo unspecified) |  | -15.2%
19 | CN(Cc1ccco1)c1nc(-c2cccc(C#N)c2)nc2ccccc12 | 15.8 µM (active) | 
20 | CC1CCCC(C)N1CCNC(=O)Cn1nc(-c2ccccc2)ccc1=O (stereo unspecified) |  | -25.2%
21 | COc1ccc(C(C(=O)NC2CCCCC2)N(C(=O)Cc2c[nH]c3ccccc23)c2ccc(NC(C)=O)cc2)cc1OC (stereo unspecified) | 10 µM (active) | 

Row | SMILES | AC50 | activity, negative = inhibition
22 | Cc1ccc(C2=NN(S(C)(=O)=O)C(c3cccs3)C2)cc1 (stereo unspecified) | 0.447 µM (active) | 
23 | CCCn1cnc2c(SCc3ccc(Cl)cc3)nc(N)nc21 | 0.501 µM (active) | 
24 | COc1cc(/C=N/O)cc(Br)c1OCc1ccc(Cl)cc1 | 1.58 µM (active) | 
25 | COc1cccc(Cn2c(NCc3cccnc3)nc3c2c(=O)n(C)c(=O)n3C)c1 | 17.8 µM (active) | 
26 | COc1ccccc1CNc1nc(-c2ccc(N(C)C)cc2)nc2ccccc12 | 10 µM (active) | 
27 | COc1cccc(Cn2c(=O)c(-c3cn(C)c4ccccc34)nc3cnc(N4CCOCC4)nc32)c1 |  | -44.4%
28 | Nc1ncnc2c([C@@H]3O[C@@H](CO)[C@H](O)[C@@H]3O)nsc12 |  | 20.7% [at 11.4 µM]
29 | O=C(c1ccncc1)N1CCC[C@@]2(CCN(c3ccccc3)C2)C1 |  | 3.46%
30 | OCCNc1nc(SCc2ccccc2)nc2sc3c(c12)CCC3 | 2.82 µM (active) | 
31 | O=C1C2=CC[C@H]3C(=O)N(c4cccc(Oc5ccccc5)c4)C(=O)[C@@H]3[C@@H]2[C@H](O)[C@@H]2O[C@H]12 |  | 2.5% [at 11.4 µM]
32 | O=C1c2ccccc2-c2ccc(N(Cc3ccc(Br)cc3)Cc3ccc(Br)cc3)cc21 |  | -10.9% [at 11.4 µM]
33 | C[C@H]1O[C@@H](CC(=O)O)Cc2c1c(O)c1c(O)cc(-c3cc(=O)c4c(=O)c5c(c(=O)c=4c3=O)C[C@H](CC(=O)O)O[C@@H]5C)c(O)c1c2O |  | -5.68% [at 11.4 µM]
34 | CN1CCN(c2ncncc2-c2ccccc2Cl)CC1 |  | -30.3%
35 | CCOC(=O)N1CCN(C(=O)CCn2nc(-c3ccccc3)ccc2=O)CC1 |  | 31%
36 | COc1ccc(C(=O)NC(=S)NCc2ccccc2)cc1 | 5.01 µM (active) | 
37 | CC(=O)N1N=C(c2cccc([N+](=O)[O-])c2)OC1c1ccc(Cl)cc1Cl (stereo unspecified) | 0.447 µM (active) | 
38 | c1ccc(Nc2nc(-c3ccc4c(c3)OCO4)nc3ccccc23)cc1 | 3.16 µM (active) | 
39 | CCOC(=O)CC(NC(=O)c1ccco1)c1ccc(OC)cc1 (stereo unspecified) | 14.1 µM (active) | 
40 | CCn1c2ccccc2c2cc(NC(=O)C(C)Oc3ccc(OC)cc3)ccc21 (stereo unspecified) | 0.398 µM (active) | 
41 | CC(O)CN(CCC(N)=O)CCC(N)=O (stereo unspecified) | inactive | 
42 | Cc1nn(-c2ccc(F)cc2)c(C)c1NS(=O)(=O)c1ccc2ccccc2c1 | 0.316 µM (active) | 

Row | SMILES | AC50 | activity, negative = inhibition
43 | CC(=O)N1CCC2(CCCN(c3ccccc3)C2)CC1 | 25.1 µM (active) | 
44 | O=C(O)c1cc(N=Cc2ccccc2O)cc(C(=O)O)c1 |  | 8.41% [at 11.4 µM]
45 | O=C(CSCc1ccccc1Cl)NNC(=O)c1ccccc1 | 5.01 µM (active) | 
46 | CC(C)c1cc(CN(C)C)c(O)c(C(C)(C)C)c1 |  | -2.3% [at 11.4 µM]
47 | Cc1ccccc1OCCCn1c(=O)sc2ccccc21 | 1 µM (active) | 
48 | CC(CCc1ccccc1)NC(=O)C(=O)NCCO (stereo unspecified) | 31.6 µM (active) | 
49 | O=C(O)c1ccccc1C(=O)Nc1cc2c(cc1Br)-c1ccccc1C2=O |  | -19.4% [at 11.4 µM]
50 | NC(=S)NCCC[C@@H](N)C(=O)O |  | -37.7%
51 | O=S(=O)(C=C(c1ccccc1)c1ccccc1)c1ccccc1 | 2.82 µM (active) | 
52 | COc1ccccc1-c1ccc2ncnc(NCc3cccnc3)c2c1 | 0.00794 µM (active) | 
53 | COc1ccc(Nc2ncc(C(=O)N3CCN(Cc4ccccc4)CC3)c3ccccc23)cc1 | 2 µM (active) | 
54 | Clc1ccc(CSCCc2ccncc2)cc1Cl | 0.1 µM (active) | 
55 | O=C(O)c1c(Cl)c(Cl)c(Cl)c(Cl)c1C(=O)Nc1ccc2cn[nH]c2c1 |  | -27.8% [at 11.4 µM]
56 | CC(=O)c1cn(CC(=O)Nc2c(C)cccc2C)c2ccccc12 | 7.08 µM (active) | 
57 | CCOc1ccc(Cl)cc1CNCCNCC(C)O (stereo unspecified) |  | 23.2%
58 | COc1cc(C2C(C#N)=C(N)N(Nc3ccccc3)C3=C2C(=O)CC(C)(C)C3)ccc1OCc1cccc(F)c1 (stereo unspecified) | 7.08 µM (active) | 
59 | Nc1ccccc1N=Nc1c(S(=O)(=O)O)cc2cc(S(=O)(=O)O)cc(O)c2c1O |  | -13.7% [at 11.4 µM]
60 | Oc1c(Br)cc(Br)cc1CN(Cc1cc(Br)cc(Br)c1O)C1CCCCC1 | 0.316 µM (active) | 
61 | COC(=O)C/C=C\[C@@H](C)[C@@H](/C=N\OC[C@@H](O)COCc1ccco1)OC |  | -19.2% [at 11.4 µM]
